Screening results deposited in PubChem by several laboratories.
GIRK2 activator = GIRK2 channel activators by thallium flux. HEK293 GIRK2/NPY4 cells, thallium flux fluorescence. P48051. activation (% efficacy), % for hits at 37.5 µM. 34,000 tested, under 10 active;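 active means primary screen hit, no activity in plain HEK293 cells, and in GIRK2-only cells above 5% efficacy rising with concentration; inactive means the rest, including fluorescent compounds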;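 further: efficacy is normalized control-subtracted fluorescence 15 s after thallium addition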
Target sequence (P48051 whole entry, looked up): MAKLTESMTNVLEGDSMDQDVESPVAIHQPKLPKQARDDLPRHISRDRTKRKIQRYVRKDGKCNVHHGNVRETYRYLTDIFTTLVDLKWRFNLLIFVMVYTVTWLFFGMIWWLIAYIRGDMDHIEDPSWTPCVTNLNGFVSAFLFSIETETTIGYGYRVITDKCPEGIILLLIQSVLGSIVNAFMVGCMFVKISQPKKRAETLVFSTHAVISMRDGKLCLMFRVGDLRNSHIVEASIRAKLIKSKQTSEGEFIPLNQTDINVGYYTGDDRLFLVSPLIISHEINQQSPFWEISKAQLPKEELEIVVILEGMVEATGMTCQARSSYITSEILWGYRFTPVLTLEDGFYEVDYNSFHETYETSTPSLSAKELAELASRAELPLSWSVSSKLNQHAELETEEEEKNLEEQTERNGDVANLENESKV
GluA2 TARP mod = modulates AMPAR-stargazin complexes; O88602+P19491; HEK293 GluA2+stargazin, membrane potential dye (FDSS), glutamate EC50; hits were called plate by plate, in both directions; calls only at 30 µM; 40,000 tested, 3.5% active; AID 1259245;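 active means any of four per-well response measures lying three or more SD from its plate-wide compound average, in either direction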
Of the large screens only hits and unclear results are named; the others gave an inactive call; [ ] = another dose, or the depositor's remark. This excerpt belongs to a sample that is enriched for hits.

Cc1ccc(S(=O)(=O)N2CCCCC2CC(=O)NCc2ccccn2)cc1 (stereo not given)	none
COc1ccccc1NC(=O)c1nn(-c2ccc(F)cc2)cc1OCc1ccccc1	GluA2 TARP mod active
Cc1cc(C(=O)N2CCC3(CC2)OCCN3S(=O)(=O)c2cccs2)c(C)o1	GluA2 TARP mod active
COc1ccc(NC(=O)CN2CCCN(Cc3cc(C)ccc3C)S2(=O)=O)c(OC)c1	none
N#Cc1cccc(C(=O)N2CCN(CCNC(=O)c3ccsc3)CC2)c1	none
Cn1c(=O)c2c(nc(N3CCOCC3)n2CCSc2nc3ccccc3s2)n(C)c1=O	none (no result: GIRK2 activator)
CCN(C(=O)Cn1cnc2c(-c3ccccc3)csc2c1=O)c1ccccc1	GluA2 TARP mod active
Cc1cccc(-n2nnc(C(=O)NC3CCCCC3)c2N)c1	GluA2 TARP mod active
Cc1ccc(S(=O)(=O)NCCCn2nc(-c3ccccc3)ccc2=O)c(C)c1	none
O=C(Nc1ccc2c(c1)CN(C(=O)c1ccccc1)CC2)C1CC(=O)N(c2ccc(F)cc2)C1 (stereo not given)	none
O=C(Cc1ccc(F)cc1)NCCC(O)c1ccccc1 (stereo not given)	none
CC(C)(CO)NC(=O)C(=O)NC1CC1	none (no result: GIRK2 activator)
CC(Oc1ccccc1F)C(=O)NCCCn1nc(-c2ccco2)ccc1=O (stereo not given)	GluA2 TARP mod active
Cn1cccc1CN(C(=O)c1ccc2c(c1)OCO2)C1CC1	none (no result: GluA2 TARP mod)
COc1ccc(CNC(=O)c2sccc2S(=O)(=O)N2CCN(c3ccccc3F)CC2)cc1	none (no result: GluA2 TARP mod)
N#Cc1ccccc1Cn1cc(-c2nc(-c3cnccn3)no2)ccc1=O	GluA2 TARP mod active
COc1ccc(-c2c(NC(=O)c3ccco3)sc3ccccc3c2=O)cc1OC	GluA2 TARP mod active
Cc1ccccc1Oc1ccc(S(=O)(=O)N2CCN(c3ccccc3)CC2)cc1	none (no result: GIRK2 activator)
CC(C)N1CCc2c(sc(NC(=O)c3nc4ccccc4s3)c2-c2nc3ccccc3s2)C1	none (no result: GIRK2 activator)
CN(C1CCCC1)S(=O)(=O)c1ccc(C(=O)Nc2nc3ccccc3s2)cc1	none (no result: GIRK2 activator)
CN(C)CCN(C(=O)CCCS(=O)(=O)c1ccc(F)cc1)c1nc2ccccc2s1	none (no result: GIRK2 activator)
COc1ccccc1NC(=O)CN1CCN(c2ncnc3c2nnn3C)CC1	none
COc1cccc2sc(NC(=O)c3ccc(S(=O)(=O)N(C)C4CCCC4)cc3)nc12	GluA2 TARP mod active
O=C1/C(=C/c2ccccc2F)Oc2cc(O)ccc21	none (no result: GIRK2 activator)
CC(C)CS(=O)(=O)NCC1(c2cccs2)CCOCC1	none
Cc1cc(C(=O)Nc2sc3c(c2-c2nc4ccccc4s2)CCN(Cc2ccccc2)C3)on1	GluA2 TARP mod active (no result: GIRK2 activator)
COc1ccc(C2CCN(C(=O)CC3CCCC3)C2)cc1 (stereo not given)	none (no result: GluA2 TARP mod)
CN1CC(NC(=O)c2csc(-c3ccccc3)n2)CC1=O (stereo not given)	none (no result: GluA2 TARP mod)
COc1ccc(OC)c(-c2ccc(=O)n(Cc3ccccc3)n2)c1	none
CC(=O)c1sc2nc(-c3ccco3)c3c(c2c1N)CCCC3	GluA2 TARP mod active (no result: GIRK2 activator)
COc1cc([N+](=O)[O-])cc2sc(NC(=O)c3ccc(S(=O)(=O)N(C)C4CCCC4)cc3)nc12	GluA2 TARP mod active (no result: GIRK2 activator)
Cc1ccc(=O)n(CCNC(=O)/C=C/c2ccc(F)cc2)n1	none (no result: GluA2 TARP mod)
Cc1ccc([N+](=O)[O-])cc1NC(=O)C(=O)NCc1cccs1	none (no result: GIRK2 activator)
COc1ccc(S(=O)(=O)N2CCN(Cc3nnnn3-c3ccccc3)CC2)cc1OC	none
O=C(Nc1ccc2nccnc2c1)c1ccc2c(c1)OCCO2	GluA2 TARP mod active
CCCCN1CC(c2nc3ccccc3n2CCOc2ccccc2)CC1=O (stereo not given)	none (no result: GIRK2 activator)
Cc1nnc2ccc(N3CCN(S(=O)(=O)c4ccc(Cl)c(Cl)c4)CC3)nn12	none
Cn1cccc1C(CNC(=O)C1CCN(S(C)(=O)=O)CC1)N1CCCC1 (stereo not given)	GluA2 TARP mod active
CCN(CC)c1ccc(NC(=O)c2csc3c2CCCC3)cc1	none (no result: GIRK2 activator)
O=C1/C(=C/c2ccc(Cl)c(Cl)c2)Oc2cc(O)ccc21	none (no result: GIRK2 activator)
CCN1CC(c2nc3ccccc3n2CC(=O)N2CCCCC2)CC1=O (stereo not given)	none (no result: GluA2 TARP mod)
CC(C)NC(=O)Cn1cc(-c2nc(-c3cnccn3)no2)ccc1=O	none
COc1ccc(-c2ccc(=O)n(CCCNS(=O)(=O)c3cc(F)ccc3F)n2)cc1	none
O=C(Nc1nnc(Cc2cccs2)o1)c1ccco1	none
CC1CCCCN1c1ccc(N2CCN(C(=O)c3c(F)cccc3Cl)CC2)nn1 (stereo not given)	none
COC(=O)C(C)n1c(C)cn2c3c(=O)n(C)c(=O)n(C)c3nc12 (stereo not given)	GluA2 TARP mod active
COC(=O)COc1ccc2c(c1)O/C(=C\c1cccs1)C2=O	GluA2 TARP mod active (no result: GIRK2 activator)
CC(C)(C)c1cc(NC(=O)CCSc2ccccc2)n(CCO)n1	GluA2 TARP mod active
COc1ccccc1CCNC(=O)CC1CCCCN1S(=O)(=O)c1ccccc1 (stereo not given)	none (no result: GIRK2 activator)
O=C(CCn1c(=O)sc2ccccc21)NCCCN1CCOCC1	none
O=C(CCSc1ccccc1)Nc1cc(-c2cccs2)nn1CCO	GluA2 TARP mod active
COc1ccc(NC(C)=O)cc1NC(=O)c1ccc(=O)n(Cc2cccc([N+](=O)[O-])c2)c1	none
O=C(NCc1cccs1)c1coc(NC(=O)c2ccco2)n1	GluA2 TARP mod active
CC(C)(C)n1ncc2c(=O)n(NC(=O)C(c3ccccc3)c3ccccc3)cnc21	none
NC(=O)c1nc(-c2cc(Br)ccc2O)nc2c1[nH]c(=O)n2-c1ccccc1F	none
COc1ccccc1-c1cnn2c(NCCc3ccccc3)cc(C)nc12	GluA2 TARP mod active
CC1CN(c2ncnc3c2cnn3CCNC(=O)c2cc(-c3ccccc3)on2)CC(C)O1 (stereo not given)	none (no result: GIRK2 activator)
O=C(NCC(F)(F)F)c1ccc(N2CCC(Cc3ccccc3)CC2)nn1	GluA2 TARP mod active
Cc1cc(C)n(CCNC(=O)c2ccc(N3CCCC3)nn2)n1	none
CC(C)(C)c1ccc(OCC(=O)Nc2ccc3c(c2)N(C(=O)C2CCCO2)CC3)cc1 (stereo not given)	none
O=c1c2c3c(sc2ncn1/N=C/c1cccnc1)CCC3	GluA2 TARP mod active (no result: GIRK2 activator)
CCCc1c(C(=O)Nc2ccccc2F)nnn1-c1ccccc1	GIRK2 activator 7.0%[25 µM]
Cc1nc(Nc2cccc(F)c2)nc(N2CCOCC2)c1[N+](=O)[O-]	none
CCCCCCCCn1c(C)c(C)n2c3c(=O)n(C)c(=O)n(C)c3nc12	none
CCCCCCSc1nnc(C)c(=O)[nH]1	none
CCOc1cn(-c2ccc(F)cc2)nc1C(=O)NCCOC	none
CCOC(=O)C1C(=O)CC(C)(O)C(C(=O)OCC)C1c1cccs1 (stereo not given)	none
CCn1ccnc1N1CCN(Cc2ccccc2F)CC1	none
CC(C)N(CC#CCNS(=O)(=O)c1ccc2ccccc2c1)C(C)C	GluA2 TARP mod active (no result: GIRK2 activator)
CC(=O)Nc1sc2c(c1-c1nc3ccccc3s1)CCN(Cc1ccccc1)C2	none (no result: GIRK2 activator)
O=C(/C=C/c1ccccc1)Nc1cccc2cnccc12	none (no result: GIRK2 activator)
CCCNC(=O)Cn1nc2c(c1NC(=O)CC1CCCC1)CSC2	GluA2 TARP mod active
O=C(Cc1ccc(F)cc1)Nc1cc(-c2cccs2)nn1CCO	none
CC(C)S(=O)(=O)c1ccc(C(=O)Nc2nc3c(s2)CSc2ccccc2-3)cc1	none
Cc1ccc(OCC(O)Cn2c(N3CCCC3)nc3c2c(=O)n(C)c(=O)n3C)cc1C (stereo not given)	none (no result: GIRK2 activator)
COc1ccc(S(=O)(=O)N2CCN(c3ccc(Nc4ccccn4)nn3)CC2)cc1	none
CC(C)Cn1c(SCC#N)nc2cc(C(=O)NC(C)C)ccc2c1=O	none (no result: GIRK2 activator)
CC(C)N(C(=O)CSc1ccc(NC(=O)c2ccccc2)nn1)C(C)C	none
COc1ccc(Cl)cc1NC(=O)C(=O)NCC(C)(O)C1CC1 (stereo not given)	none
CN(C(=O)Cn1cnc2c(-c3ccccc3)csc2c1=O)c1ccc(F)cc1	none
CN1CCN(C(=O)c2cc3c(=O)n(C)c(=O)n(C)c3s2)CC1	GluA2 TARP mod active
O=C(NCc1ccsc1)C1CCCCC1	GluA2 TARP mod active
